Sampled rows, rich in hits. Any-hit rate of the full collection: about 10%.
G9a inh = blocks human histone lysine methyltransferase G9a; Potency, µM (titrated, usually from 102 µM), for the others: at the highest dose activity, negative = inhibition, hits mostly inhibitors; 350,000 tested, 8.8% active; Q96KQ7; G9a H3K9 monomethylation, AlphaScreen, 2 h; also: potency is read from the fitted curve at half-maximal effect; % is scaled to controls: 0 for no effect and ±100 for the full control effect; nearly all actives have a fitted effect of over 75% in size
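Step 1: enzyme (final 20 nM) with compound, 15 min RT. Step 2: substrate peptide 500 nM and SAM 20 uM, 2 h RT. Step 3: anti-H3K9me1 antibody and AlphaScreen beads, 10 min, then plate read.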
CtBP-E1A blk = blocks the CtBP interaction with E1A. AID 651724. AlphaScreen GST-E1A/His-CtBP binding, 1536-well; stronger effect = lower value. activity change, % (concentration not given with the values). 340,000 tested, 0.49% active; in the data active = activity change below about -65%; inconclusive = mostly about -30% to -63%; also: % is scaled to controls: 0 for no effect and ±100 for the full control effect
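AlphaScreen with 125 nM GST-E1A and 125 nM His-CtBP (5X stocks) in Tris pH 8.0, 300 mM NaCl, BSA, Tween 20, TCEP. Compounds preincubated 2 h at 37 deg C, then glutathione donor/nickel acceptor beads added for 1 h at 37 deg C in dark.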
HP1b chromo inh = blocks HP1-beta chromodomain binding to methylated histone tails; P83916; AlphaScreen HP1-beta / biotin-H3K9me3 peptide binding; Potency, µM (series often up to 114 µM), for inactives: at the highest dose activity change, negative = inhibition, most hits filed as inhibitors; 390,000 tested, 0.56% active; also: potency is read from the fitted curve at half-maximal effect; nearly all actives have a fitted effect of over 70% in size
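HP1-beta protein (50 nM final) preincubated 30 min at room temperature with biotinylated H3(1-18)K9me3 peptide (50 nM) in PBS pH 7.4, 0.01% Tween-20, then compound added for 30 min. AlphaScreen streptavidin donor/nickel chelate acceptor beads (10 ug/mL final), 30 min dark, luminescence read.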
JMJD2A Tudor inh = JMJD2A Tudor domain (human) inhibition; AlphaScreen JMJD2A-Tudor / H3K4me3 peptide binding; 390,000 tested, 4.4% active; O75164; Potency, µM (series often up to 114 µM), inactives show at the highest dose activity change, negative = inhibition, actives largely listed as inhibitors; also: potency is read from the fitted curve at half-maximal effect; % is scaled to controls: 0 for no effect and ±100 for the full control effect; nearly all actives have a fitted effect of over 50% in size
BAZ2B inh = blocks human BAZ2B; AlphaScreen BAZ2B-H3K14Ac peptide displacement; Potency, µM (titrated, usually from 114 µM), without a hit: at the top dose activity change, negative = inhibition, hits mostly inhibitors; 360,000 tested, 4.4% active; also: potency is read from the fitted curve at half-maximal effect; % is scaled to controls: 0 for no effect and ±100 for the full control effect; nearly all actives have a fitted effect of over 60% in size
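AlphaScreen luminescence quantifies BAZ2B engagement of H3K14Ac peptide; the protein and biotinylated peptide are both at 50 nM final, buffer PBS pH 7.4 with 0.01% Tween-20, all steps at room temperature.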
Six1-Eya2 inh = Six1/Eya2 interaction inhibition | activity change, % (test concentration not listed) | 360,000 tested, 0.56% active | Q15475+O00167 | AID 651725 | AlphaScreen GST-Six1/His-Eya2 binding, biochemical; stronger effect = lower value; in the data active = activity change below about -65%; inconclusive = mostly about -30% to -63%; also: % is scaled to controls: 0 for no effect and ±100 for the full control effect
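GST-Six1 + His-Eya2 (5X stock: 250/500 nM); Tris pH 8.0, 300 mM NaCl, 0.05% BSA, 0.02% Tween 20; GSH donor/Ni acceptor beads; 1 h 37 °C dark; AlphaScreen readout.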
Starred values were filed as active, the others as inactive; ? = inconclusive; . = not tested or not shown; ! = a repeat was not active; [ ] = another dose, or the depositor's remark. Unless noted, calls follow the shape of the dose curve; as a rule, active = well fitted inhibition curve with a large enough effect; inconclusive = small, poorly fitted or top-dose-only effect; inactive = no such curve, though single readings can be large or run the other way.

SMILES	G9a inh	CtBP-E1A blk	HP1b chromo inh	JMJD2A Tudor inh	BAZ2B inh	Six1-Eya2 inh
COc1cc(/C=N/NC(=O)c2ccc(=O)[nH]n2)ccc1O	5%[59 µM]	-12	6%	-22%	6%	0
Cc1ccc(-c2ccc(SCC(=O)c3ccccc3)nn2)cc1	35µM*	-2	19%	13%	-1%	6
CCOC(=O)Cc1[nH]nc2c1C(c1ccsc1)C(C#N)=C(N)O2 (centres undefined)	5%	0	44%	-10%	-4%	2
CCN(CC)c1ccc(/C=C2/SC(=O)N(C(C)C)C2=O)o1	7.1µM*	0	5%	?	?	0
CCCN(CCC)C(=O)Cn1c(=O)n(-c2ccc(C)cc2)c(=O)c2ccc(C(=O)NCc3ccccc3Cl)cc21	10%[59 µM]	.	38%	-1%	.	.
CC(=O)c1cccc(NC(=O)CCc2nc3cccnc3n2Cc2cccs2)c1	-3%[59 µM]	.	15%	-30%	-19%	.
Cc1cccc(-n2c(Cc3ccccc3)n[nH]c2=S)c1	22µM*	5	2%	32µM*	-20%	-4
CCOC(=O)N1CCN(CC(=O)c2ccc3c(c2)CCN3C(C)=O)CC1	32µM*	9	31%	-23%	-1%	6
Cc1ccc(NC(=O)CCCN2C(=O)c3cccc4cccc(c34)C2=O)cc1	46%[59 µM]	5	0%	79µM*	0%	9
COc1cc(/C=C(\C#N)C(=O)NCCc2ccccc2)cc(OC)c1O	32µM*	-11	4%	-15%	-8%	-6
Cc1ccc(S(=O)(=O)N2CCN(c3nc(-c4cccs4)nc(C)c3C)CC2)cc1	.	.	3%	-14%	.	.
CC(C)(C)S(=O)(=O)/C(C#N)=N/Nc1ccc(S(N)(=O)=O)cc1	-24%	8	27%	89µM*	-23%	6
C/C(N)=C(/C#N)C(=O)CSc1nnc(Nc2cccc(C)c2)s1	?	-7	-5%	79µM*!	?	?
Cc1ccc(NC(=O)CN2C(=O)CCc3ccccc32)cc1C	-37%[59 µM]	.	-19%	?	79µM*	.
Cc1nnc(SCc2c(Cl)cccc2[N+](=O)[O-])s1	?	0	42%	-2%	-24%	3
Clc1ccc(-c2nnc3sc(-c4ccco4)nn23)c(Cl)c1	-27%[12.7 µM]	.	.	.	3%	.
O=C1C=C(N2CCN(c3ccccn3)CC2)C(=O)c2c(O)ccc(O)c21	.	-12	?	32µM*	.	-13
O=C(Nc1cccc(Cl)c1N1CCCC1)c1ccc([N+](=O)[O-])o1	10µM*	-12	-25%	?	?	-19
CCOc1cc(/C=C/c2cc(C(=O)O)c3ccccc3n2)ccc1OC	71µM*	9	47%	2%	13%	-21
Cc1ccc(Oc2nc3ccccn3c(=O)c2/C=C(\C#N)c2nc3ccccc3s2)c(C)c1	2.5µM*	.	55%	2%	-2%	.
Cc1ccc(C(=O)NC(=S)c2c(C)cc3ccccn23)cc1	.	-22	.	.	.	-76*
Cc1ccc(C)c(N2CCN(C(=O)c3cc4ccc5cccnc5c4[nH]3)CC2)c1	-50%[59 µM]	.	-11%	?	-24%[57.1 µM]	.
O=S(=O)(c1ccc(NC(=S)NN=C(Cc2ccccc2)Cc2ccccc2)cc1)N1CCOCC1	.	.	-20%	-9%[11.4 µM]	50µM*	-2
NC(=O)C1CCN(c2nc(-c3ccc(F)cc3)cs2)CC1	-24%[12.7 µM]	.	29%	-18%	56µM*!	.
Cc1ccccc1-c1csc2ncnc(Sc3nnnn3C)c12	.	.	.	-9%	.	.
SMILES	G9a inh	CtBP-E1A blk	HP1b chromo inh	JMJD2A Tudor inh	BAZ2B inh	Six1-Eya2 inh
COc1cc(OC)c(CNC2CCCCCC2)cc1Br	35µM*	-9	-12%	10µM*	?	5
O=C(COc1ccc(Br)cc1)Nc1cccc2cccnc12	26%[59 µM]	.	41%	67%	12%	.
CCC1CN(C(=O)Nc2cc(OC)cc(OC)c2)c2ccccc2S1 (centres undefined)	6%[59 µM]	.	19%	-18%	-13%	.
COc1ccc(CCNC(C(=O)Nc2cc(C)cc(C)c2)c2ccccc2)cc1 (centres undefined)	-8%	2	40%	4%	-11%	1
Cc1ccc(CN2CCNC(=O)C2CC(=O)O)cc1 (centres undefined)	16µM*	10	36%	-4%	6%	-3
CCOc1ccc2nc(N(CCN(C)C)C(=O)c3cc4ccccc4cc3OC)sc2c1	50µM*	.	?	40µM*	?	?
Cc1ccc(-c2nc(CS(=O)CC(=O)NCCc3ccc(Cl)cc3)c(C)o2)cc1 (centres undefined)	-36%[59 µM]	.	16%	-25%	?	.
CC(C)CCOc1ccc(Oc2nc(N(C)C)nc(N(C)C)n2)nn1	2%[59 µM]	.	25%	-12%	-18%	.
COc1ccc(Nc2nc(C(=O)NCc3ccco3)cs2)cc1	?	.	-10%	?	79µM*	-20
NC(=O)c1c(NC(=O)Cn2nc(C(=O)O)c3ccccc3c2=O)sc2c1CCCC2	10%	.	34%	-2%	-21%	-7
O=C(Oc1ccc(Br)cc1C(=S)N1CCOCC1)c1ccc(F)cc1	.	-17	-36%	-36%	?	-18
CCOc1ccc(CCNC(=O)C2Cc3ccccc3N2C(=O)CC)cc1 (centres undefined)	-7%[12.7 µM]	.	31%	-4%	-13%	.
CCOc1ccc(-n2c(-c3ccc(Br)cc3)c[n+]3c2CCCCC3)cc1	1.1µM*	5	7%	-14%	.	30
CN(C)CCCC1(c2ccc(F)cc2)OCc2cc(C#N)ccc21 (centres undefined)	71µM*!	1	10%	-22%	-2%	2
Cc1oc(-c2ccccc2F)nc1Cn1c(SCc2ccccc2F)nc2ccncc21	13µM*	.	-1%	?	?	.
Cc1[nH]n(-c2ccccc2)c(=O)c1N=Nc1nccs1	14µM*	-22	-25%	?	32µM*	-17
CCCN1CCC(=O)N([C@H](CO)CC(C)C)CC1	32µM*	3	12%	-12%	-26%	3
CCOc1ccc(C2CC(=O)n3nc(-c4ccc(C)cc4)nc3S2)cc1OC (centres undefined)	-23%[59 µM]	.	51%	1%	-1%	.
S=c1[nH]nc(COc2ccc3c(c2)OCO3)n1-c1ccccc1	0.71µM*	1	3%	40µM*	-34%	-10
CCCCc1cc(=O)oc2c(CN(C)C)c(O)c(Cl)cc12	-3%[12.7 µM]	5	-4%	16µM*	8%	4
CN(C)c1ccc(NC(=O)c2cccc(C(=O)Nc3ccc(N(C)C)cc3)n2)cc1	3.2µM*	?	40µM*	16µM*	7.9µM*	?
Cc1ccc(C(=O)CCS(=O)(=O)c2ccc(F)cc2)cc1	32µM*	7	44%	-18%	-4%	-1
